In the library only some 5.2% were active in any assay of this set; here they are far more common.
TrxR1 substrate: is turned over as a substrate by rat TrxR1 | O89049 | purified TrxR1 substrate turnover, NADPH consumption readout | Potency, µM (top dose mostly 114 µM) | actives 0.01% (n = 390,000); further: nearly all actives have a fitted effect of over 50% in size
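Rat TrxR1, dispensed at 90 nM, was prereduced with 400 uM NADPH (final) for 5 min at ~22 deg C, then incubated with compound 15 min before 400 uM selenite. A first-read NADPH fluorescence drop versus no-compound background flagged substrates.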
PLK1 PBD block: blocks phosphopeptide binding to human PLK1 polo-box domain. P53350. Plk1 PBD binding of FITC phosphopeptide, fluorescence polarization. Potency, µM, actives largely listed as inhibitors. actives 2.8% (n = 360,000); further: series mostly up to about 57 µM; nearly all actives have a fitted effect of over 65% in size
VDR inh: vitamin D3 receptor (human) inhibition. actives 0.93% (n = 400,000). P11473. VDR-SRC2-3 peptide fluorescence polarization, 2 h. Potency, µM, actives largely listed as inhibitors
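Compounds are added to VDR with labelled SRC2-3 coactivator peptide and held 2 h at room temperature. Inhibition of the VDR–peptide interaction is then read as a change in fluorescence polarization.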
Sfp inh: inhibitors of Bacillus subtilis Sfp phosphopantetheinyl transferase | Biochemical Sfp PPTase activity, qHTS | Potency, µM, hits mostly inhibitors | actives 3.5% (n = 310,000);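 further: the enzyme is Sfp with the accession as filed and its product quenches rhodamine fluorescence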
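Buffer: 50 mM Hepes-Na pH 7.6, 10 mM MgCl2, 0.01% Nonidet P-40, 0.01% BSA. Enzyme 15 nM, pre-exposed to compound 15 min; substrates then added and fluorescence change tracked over 30 min.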
rTrxR1 inhibitor: rat TrxR1 inhibition. Potency, µM (series often up to 114 µM), hits mostly inhibitors. AID 588453. recombinant rTrxR1, NADPH fluorescence consumption, selenite substrate. O89049. actives 1% (n = 390,000); further: nearly all actives have a fitted effect of over 65% in size
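Rat TrxR1 (90 nM in the dispensed reagent) was pre-reduced with 400 uM NADPH for 5 min at room temperature, then incubated with compound for 15 min. After 400 uM selenite was added, NADPH fluorescence (Ex 340/Em 450 nm) was followed for 8 min.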
mIDH1 inhibitor: human IDH1 R132H inhibition; O75874; IDH1-R132H enzyme, NADPH consumption, diaphorase/resazurin fluorescence; Potency, µM (highest dose often 76.6 µM), actives largely listed as inhibitors; actives 0.093% (n = 390,000); AID 602179; further: nearly all actives have a fitted effect of over 65% in size
Target sequence (O75874 whole entry R132H, stated change not applied): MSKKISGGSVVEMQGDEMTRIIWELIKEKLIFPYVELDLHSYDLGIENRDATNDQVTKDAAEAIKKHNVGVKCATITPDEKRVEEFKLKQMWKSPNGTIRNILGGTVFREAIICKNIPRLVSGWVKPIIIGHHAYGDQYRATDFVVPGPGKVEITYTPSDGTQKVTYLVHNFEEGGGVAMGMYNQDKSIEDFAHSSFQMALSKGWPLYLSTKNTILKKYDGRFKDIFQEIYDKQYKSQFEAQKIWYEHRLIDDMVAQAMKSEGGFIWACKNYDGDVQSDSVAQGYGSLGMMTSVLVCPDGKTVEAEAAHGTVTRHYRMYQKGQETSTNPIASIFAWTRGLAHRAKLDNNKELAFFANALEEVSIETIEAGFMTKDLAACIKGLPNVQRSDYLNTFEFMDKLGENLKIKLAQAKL
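IDH1-R132H (0.5 ug/mL dispensed) in pH 7.5 Tris buffer was preincubated 30 min with compound, then given a substrate mix of 0.016 mM NADPH and 2 mM alpha-KG for 80 min at room temperature; remaining NADPH was read by diaphorase/resazurin fluorescence.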
Numbers stand for hits; [ ] = dose if it differs, or a comment. The call rests on the fitted dose curve; in most records, active means well fitted curve in the direction sought with a large enough effect; inconclusive means small, poorly fitted or top-dose-only effect, or another doubt; inactive means no such curve, though single readings can be large; an effect the other way counts as inactive or inconclusive.

Screening COCCn1cc(C(=O)NCc2ccco2)c2c3ccccc3n(C)c2c1=O returned TrxR1 substrate inactive, PLK1 PBD block inactive, VDR inh inactive, Sfp inh inactive, rTrxR1 inhibitor inactive and mIDH1 inhibitor inactive.
Cc1cc(C)cc(-n2nnn(C3C/C(=N/NC(N)=S)C4OCC3O4)c2=S)c1 (stereo not drawn) was read as TrxR1 substrate inactive, PLK1 PBD block inactive, VDR inh inactive, Sfp inh 56µM, rTrxR1 inhibitor inactive and mIDH1 inhibitor inactive.
For O=C(NC(c1ccccc1)c1ccccc1)c1ccc(S(=O)(=O)C(F)F)cc1 the results were TrxR1 substrate inactive, PLK1 PBD block inactive, VDR inh inactive, Sfp inh inactive, rTrxR1 inhibitor inactive and mIDH1 inhibitor inactive.
`Brc1ccc(-c2ccccc2)cc1` gave TrxR1 substrate inactive, PLK1 PBD block inactive, VDR inh inactive, rTrxR1 inhibitor inactive and mIDH1 inhibitor inactive.
`COc1ccc(-c2c3c([nH]c(=S)c2C#N)CCC3)cc1` gave TrxR1 substrate inactive, PLK1 PBD block 7.52µM, VDR inh inconclusive, Sfp inh 22.4µM, rTrxR1 inhibitor inconclusive and mIDH1 inhibitor inactive.
Screening O=C(O)c1csc(-c2ccccc2)n1 returned TrxR1 substrate inactive, PLK1 PBD block inactive, VDR inh inactive, Sfp inh inactive, rTrxR1 inhibitor inactive and mIDH1 inhibitor inactive.
Screening O=C(COC(=O)C1CC(=O)N(Cc2ccco2)C1)c1ccc(OC(=O)c2ccco2)cc1 (stereo not drawn) returned TrxR1 substrate inactive, PLK1 PBD block inconclusive, VDR inh inconclusive, Sfp inh 13µM, rTrxR1 inhibitor inconclusive and mIDH1 inhibitor inactive.
COC(=O)c1scc(-c2ccc(C)cc2)c1S(=O)(=O)N1CCN(c2ccc(F)cc2)CC1 was read as TrxR1 substrate inactive, VDR inh inactive, rTrxR1 inhibitor inactive and mIDH1 inhibitor inactive.
`COc1cc(/C=C/C(=O)c2cccs2)cc(OC)c1OC` gave VDR inh 13µM and Sfp inh inconclusive.
O=S1(=O)[C@H]2C[C@@H]3C=C[C@@]2(CN1Cc1ccc(F)cc1)O3 was read as TrxR1 substrate inactive, PLK1 PBD block 23.8µM, VDR inh inconclusive, Sfp inh inactive, rTrxR1 inhibitor inactive and mIDH1 inhibitor inactive.
Screening C[C@H](NC(=O)c1nc[nH]c1C(=O)N[C@@H](CCCCN)C(=O)OC(C)(C)C)C(=O)OCc1ccccc1 returned TrxR1 substrate inactive, PLK1 PBD block inactive, VDR inh inactive, rTrxR1 inhibitor inactive and mIDH1 inhibitor inactive.
`CC(C)CS(=O)(=O)c1oc(-c2ccc(F)cc2)nc1S(=O)(=O)c1ccccc1` gave TrxR1 substrate inactive, VDR inh inconclusive, rTrxR1 inhibitor 0.316µM and mIDH1 inhibitor inactive.
`COCCCNC1=C(C#N)C(=O)NC(c2cccc([N+](=O)[O-])c2)S1` (stereo not drawn) gave PLK1 PBD block 18.9µM and mIDH1 inhibitor inactive.
Screening CCOc1ccc(-c2cc3c(=O)n(CC(=O)NCc4ccc(Cl)cc4)ccn3n2)cc1 returned TrxR1 substrate inactive, VDR inh inactive and rTrxR1 inhibitor inactive.
COc1ccc(C(=O)OC2CC3CC[C@H](C2)N3C(C)=O)cc1OC (stereo partly drawn) was read as VDR inh inactive and Sfp inh inactive.
O=C(NNc1ccccc1F)c1sccc1Cl was read as TrxR1 substrate inactive, VDR inh inactive and rTrxR1 inhibitor inactive.
Screening COCc1nnc(NC(=O)c2cc(Cl)ccc2OC)s1 returned TrxR1 substrate inactive, PLK1 PBD block 30µM, VDR inh inactive, Sfp inh inactive, rTrxR1 inhibitor inactive and mIDH1 inhibitor inactive.
Screening COC(=O)c1ccccc1NC(=O)c1nn(C)c2c1COc1ccccc1-2 returned TrxR1 substrate inactive, VDR inh inactive, rTrxR1 inhibitor inactive and mIDH1 inhibitor inactive.

Screening results (PubChem BioAssay)
